Each structure is given as a SMILES string. Screen size: about 370,000 compounds; about 3,100 (0.84%) were called active.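 The calls were made as follows: active = inhibition above the mean of compounds lying between control limits plus 3 SD, set per campaign (cut at about 8.5% in these data); inactive = the rest.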 Many of the other results were omitted from the sample, so actives are more common in it than they were.

Chain of Disintegrin and metalloproteinase domain-containing protein 17 (Homo sapiens) (P78536 215-824 limits assumed): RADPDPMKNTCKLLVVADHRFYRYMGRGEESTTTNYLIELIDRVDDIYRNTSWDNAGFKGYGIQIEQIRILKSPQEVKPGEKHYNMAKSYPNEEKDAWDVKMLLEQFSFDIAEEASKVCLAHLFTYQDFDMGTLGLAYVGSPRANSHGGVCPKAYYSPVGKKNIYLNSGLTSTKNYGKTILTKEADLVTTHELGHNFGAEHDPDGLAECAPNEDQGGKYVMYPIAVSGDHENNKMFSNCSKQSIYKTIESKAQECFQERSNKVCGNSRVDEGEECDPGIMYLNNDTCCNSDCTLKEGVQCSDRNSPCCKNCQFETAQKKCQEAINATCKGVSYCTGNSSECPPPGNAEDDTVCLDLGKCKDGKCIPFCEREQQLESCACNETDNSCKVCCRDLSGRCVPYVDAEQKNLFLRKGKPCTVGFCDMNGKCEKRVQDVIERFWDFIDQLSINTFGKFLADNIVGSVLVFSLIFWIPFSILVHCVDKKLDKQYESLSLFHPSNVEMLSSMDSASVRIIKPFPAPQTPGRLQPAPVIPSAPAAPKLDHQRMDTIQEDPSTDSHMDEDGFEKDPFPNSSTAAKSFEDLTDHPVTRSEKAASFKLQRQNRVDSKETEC

This test has as its target Disintegrin and metalloproteinase domain-containing protein 17 (Homo sapiens) (UniProt P78536). Nature of the test: ADAM17 inhibitors, primary screen, biochemical, QFRET (AID 720648).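 Also: 0% = DMSO-only wells as the low control.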 Conditions: recombinant ADAM17, EDANS/DABCYL FRET peptide cleavage; at 6.95 µM; stronger effect = higher value.
As for `O=C(COC(=O)CCc1nc2ccccc2c(=O)[nH]1)Nc1ccc(N2CCOCC2)cc1`, the inhibition (usually the change of the read-out against control, counted positive when it falls) was -2.52% (inactive).
In the case of `CCC(CO)Nc1cccc2c1S(=O)(=O)N(Cc1cn(Cc3ccccc3C(F)(F)F)nn1)Cc1ccccc1O2` (stereo unspecified) it was -3.41% (inactive); in that of `Cc1nc(CNc2ncnc3ccc(-c4ccc5c(c4)OCO5)cc23)cs1`, -54.3% (inactive); in that of `O=C(COC(=O)c1ccccn1)NNC(=O)c1ccc(Br)cc1`, 0.32% (inactive).
The value for `COc1ccnc(NC(=S)N2CCN(c3ncc(C(F)(F)F)cc3Cl)CC2)c1` was -3.73% (inactive); that for `CC(C)CNC(=O)OCc1cn(Cc2ccc(F)cc2)nn1` was 3.83% (inactive).
Regarding `C[C@H](NC(=O)c1nc[nH]c1C(=O)NCC(=O)OC(C)(C)C)C(=O)OCc1ccccc1`, the inhibition was 0.33% (inactive).
In the case of `O=C(OC12CCCN(C1)/C(=C/c1cccnc1)C2)C1CCCC1` (stereo unspecified) it was 1.56% (inactive).
In the case of `CCOC(=O)c1csc(NC(=O)C2CCCN(S(=O)(=O)c3ccc(Cl)s3)C2)n1` (stereo unspecified) it was 1.07% (inactive); in that of `O=Nc1c(O)cc(O)c2ccccc12`, 10.5% (active); in that of `COc1cccc(CNc2nc(NCc3cccs3)nc3ccsc23)c1`, 0.1% (inactive).
In the case of `CC(=O)N1CCc2cc(S(=O)(=O)NCCC(=O)N3CCCC3)ccc21` it was -3.27% (inactive).
`C[C@H]1[C@H](NC(=O)c2cccc(N(C)C)c2)CC[C@@]23CCCN2C(=O)CCC[C@@H]13`: the inhibition is -31.1% (inactive).
In the case of `CC[C@@]12C(=O)N(c3ccccc3)C(=O)N1[C@H](c1ccc(Br)cc1)[C@@H]1C(=O)N(C(C)(C)C)C(=O)[C@@H]12` it was 8.73% (active); in that of `Cc1ccccc1C(=O)Nc1ccccc1Sc1ccccc1`, 10.4% (active).
In the case of `C=CCC[C@H](Cc1ccc(F)cc1)C(=O)OC[C@@H](Cc1c[nH]c2ccccc12)NC(=O)[C@H](CC=C)CC(=O)N[C@H](CO)Cc1ccccc1` it was 3.73% (inactive).
In the case of `O=C(CCS(=O)(=O)c1ccccc1)Nc1ccc(Cl)c(Cl)c1` it was 5.76% (inactive); in that of `COc1ccc(NS(=O)(=O)c2ccc(C)c(C(=O)NCC(c3cccs3)N3CCOCC3)c2)cc1` (stereo unspecified), -1.97% (inactive).
As to `O=C(CN1CCC(NC(=O)NCc2ccccc2)CC1)Nc1ccc2c(c1)OCCO2`, the inhibition is -4.62% (inactive).
In the case of `CN(C(=O)c1cccc(NC(=O)Cc2cccc([N+](=O)[O-])c2)c1)C1CCCCC1` it was 10.3% (active); in that of `COC(=O)C1CN(CCc2ccccc2)CCS(=O)(=O)N1Cc1ccc(F)cc1` (stereo unspecified), -9.15% (inactive); in that of `COc1ccc2c(c1)CN1CN(CCc3ccccc3)S(=O)(=O)CC21` (stereo unspecified), -6.46% (inactive).
On to `COc1ccc(C#CCNCc2ccc(OC)cc2OC)cc1`, for which the inhibition was -5.67% (inactive).
The value for `CCC(=O)c1c(CC)c2n3c1=CC[C@H]3CC(Br)C=2` (stereo partly specified) was -4.68% (inactive); that for `O=C(NCc1ccco1)C1CCCN(S(=O)(=O)c2ccc(Cl)s2)C1` (stereo unspecified) was -1.38% (inactive); that for `CCOC(=O)[C@]12CCCC=C1N(CCCOC)C(=O)[C@@H]2CC(=O)N1CCOCC1` was 2.05% (inactive).
In the case of `Cc1ccc(S(=O)(=O)N2C[C@]3(O)C[C@@H]4C(=O)N(c5ccccc5)C(=O)[C@@H]4C[C@]3(OC(=O)NC3CC3)C2)cc1` it was -1.11% (inactive); in that of `COc1ccc(S(=O)(=O)N2CCCCC2)cc1Br`, 9.21% (active).
The value for `CSc1ccc(C=Nn2c(-c3ccc(F)cc3)n[nH]c2=S)cc1` was -0.62% (inactive); that for `CC1C(=O)N(Cc2cn(CC3CCCCC3)nn2)CCS(=O)(=O)N1Cc1ccc(-c2cccc(N(C)C)c2)cc1` (stereo unspecified) was -2.56% (inactive).
Regarding `NC(c1csc(NC(=O)Nc2cccc(C(F)(F)F)c2)n1)C1CCCCC1` (stereo unspecified), the inhibition was 3.01% (inactive).
The value for `CC(C)Oc1cc(F)ccc1-c1cc(C(=O)Nc2cccc(Cl)c2)[nH]n1` was 12.5% (active).
Take `CCN(CC)C(=O)CC[C@H]1CC[C@]2(CCCN(Cc3ccc(Cl)cc3)C2)O1`: the inhibition is 1.61% (inactive).
In the case of `Cc1ccc(Cn2cc(COC(=O)N(C)Cc3ccccc3)nn2)cc1` it was -1.03% (inactive); in that of `O=C(c1cccc(C(F)(F)F)c1)N1CC[C@H]2[C@H](CCCN2Cc2cc(F)cc(F)c2)C1`, -0.58% (inactive); in that of `Clc1ccc(-n2c(SC/C=C/c3ccccc3)nnc2-c2ccco2)cc1`, 8.36% (inactive).
The value for `O=c1c2ccccc2ccc2ccc(P(=O)(O)O)cc12` was -16.1% (inactive).
In the case of `COc1ccccc1C(=O)NCC(=O)OCC(=O)NNC(=O)c1ccc(Br)cc1` it was 13% (active); in that of `CCN1C(=O)[C@H]2[C@@H](c3ccc(C)cc3)N3C(=O)N(c4cccc(Br)c4)C(=O)[C@@]3(CC)[C@H]2C1=O`, 1.14% (inactive); in that of `COc1ccc(C(=O)NN2C(=O)C3C(c4ccccc4)C=CC(c4ccccc4)C3C2=O)cc1` (stereo unspecified), 13.9% (active).
In the case of `COc1ccc(CN(CCN2CCOCC2)C(=O)c2ccc(C)cc2)cc1OC`, the inhibition was 2.83% (inactive).
Turning to `CCOc1ccc(-c2n[nH]c(=S)n2/N=C/c2cc3c(cc2[N+](=O)[O-])OCO3)cc1`, the inhibition is -4.26% (inactive).
The value for `COc1ccc(CCNC(=O)C(=O)NCc2ccccc2C)cc1OC` was -2.04% (inactive).
In the case of `C[C@H]1CN([C@@H](C)CO)C(=O)c2cc(-c3cccc(F)c3)cnc2O[C@@H]1CN(C)S(C)(=O)=O` it was 1.1% (inactive); in that of `CCN1C(=O)C(=O)N(CC(=O)Nc2cc(C)ccc2C)C1=O`, -0.07% (inactive); in that of `Cc1ccccc1NC(=O)C1CCN(c2ncccn2)CC1`, -12.7% (inactive).
In the case of `CC(C)N1CCCCC(NC(=O)c2ccc3ccccc3c2)C1=O` (stereo unspecified) it was -4.85% (inactive).
With `CC(=O)Nc1nc2ncccn2c1-c1ccc(C(F)(F)F)cc1`, the inhibition is -266% (inactive).
In the case of `CC(c1ccc(N)cc1)c1cn(C)c2ccccc12` (stereo unspecified) it was 1.58% (inactive); in that of `O=C(Nc1ccc(C(=O)NCc2ccccc2Cl)cc1)C1=CSCCO1`, 10.3% (active); in that of `CN(C(=O)c1cccc(NC(=O)Cc2cccc(NC(=O)C3CCCN(C(=O)C4CC4)C3)c2)c1)C1CCC1` (stereo unspecified), -2.72% (inactive).
`Cc1nnc(SCC(=O)NC2CCCC2)s1`: the inhibition was -4.16% (inactive).
The value for `CCOc1ccc(-n2c(SCC(=O)Nc3cc(C)c(NC(=O)c4ccccc4)cc3OC)nnc2-c2cccs2)cc1` was 10.6% (active); that for `C=CCn1c(SCC(=O)Nc2ccc(NC(C)=O)cc2)nc2sc(C)c(C)c2c1=O` was -2.65% (inactive); that for `CCOC(=O)[C@@H]1[C@H]2COc3cc(OC)ccc3[C@@H]2N2C(=O)N(c3cccc(C)c3)C(=O)[C@@]12C` was -2.53% (inactive).
The value for `COc1cccc(CSc2nnc(-c3cccnc3)n2Cc2ccccc2)c1` was -1.8% (inactive); that for `COc1ccc(Cl)cc1NC(=O)COC(=O)C(CC(C)C)N1C(=O)C2CC=CCC2C1=O` (stereo unspecified) was 18.9% (active); that for `CCn1c(=O)n2n(c1=O)[C@@]1(C=C3CCCC[C@H]32)N=C(NC(=O)c2ccccc2)N(Cc2ccccc2)[C@H]1Cc1ccccc1` was 5.91% (inactive).
In the case of `COc1ccc(CC(N)c2csc(NC(=O)Nc3ccc(C(C)C)cc3)n2)cc1` (stereo unspecified) it was 2.77% (inactive); in that of `CCCC[C@H]1C2CC(OC(=O)NCc3ccccc3)C(C2)[C@H]2CCCCN21` (stereo partly specified), -10.2% (inactive); in that of `CCCCOCCCNC(=O)C[C@H]1C[C@@]2(C(=O)OC)C(=C[C@H](C(C)(C)C)O[C@@H]2C)N(CCc2ccc(OC)c(OC)c2)C1=O`, 4.52% (inactive).
Turning to `Fc1ccc2nc(COCc3nc4ccc(F)cc4[nH]3)[nH]c2c1`, the inhibition is -1.4% (inactive).
The value for `CCOc1ccc(Nc2nc(Cc3nnc(SCC(=O)c4ccc(C)cc4)o3)cs2)cc1` was 13.7% (active); that for `COc1ccc(N2CCN(CCNS(=O)(=O)c3ccc(Cl)s3)CC2)cc1` was -0.88% (inactive).
In the case of `COC(=O)[C@]12C[C@H](CC(=O)N3CCN(C(=O)C4CC4)CC3)C(=O)N(CCC3=CCCCC3)C1=C[C@H](C(C)C)O[C@@H]2C1CC1` it was -8.05% (inactive); in that of `CC(C)(C)N1C(=O)[C@H]2[C@@H](c3ccc(Br)cc3)N3C(=O)N(c4cccc(Cl)c4)C(=O)[C@@]3(C)[C@H]2C1=O`, 10% (active); in that of `Cc1ccc(S(=O)(=O)c2c(COC(=O)c3cccc(Cl)c3)c(-c3ccccc3)nn2C)cc1`, -0.5% (inactive).
In the case of `COc1cccc(NC(=O)CCNS(=O)(=O)c2ccc3c(c2)oc(=O)n3C)c1` it was -2.66% (inactive).
In the case of `C=CCOc1ccc(/C=N/n2cncn2)cc1OC`, the inhibition was -11.9% (inactive).
In the case of `O=C(CSc1nc(-c2ccccc2)cs1)Nc1cccc([N+](=O)[O-])c1` it was 8.67% (active); in that of `Cc1ccc(NC(=S)NNC(=O)CSc2nnc(SCc3ccccc3Cl)s2)cc1`, 9.53% (active).
For the compound `COc1cccc(NC(=O)C2c3cc(OC)c(OC)cc3C(=O)N(C)C2c2cccnc2)c1` (stereo unspecified), the inhibition is 1.58% (inactive).
As to `COc1cc(NC(=O)c2cc(-c3ccc(F)cc3OC(C)C)n[nH]2)cc(OC)c1OC`, the inhibition was 3.11% (inactive).
The value for `CN1[C@H](Cc2ccccc2)COc2cccc(N3CCSCC3)c2S1(=O)=O` was -1.43% (inactive); that for `O=C(COC(=O)c1ccc(NS(=O)(=O)c2cccs2)cc1O)Nc1ccc(F)cc1` was 8.44% (inactive).
Turning to `FC(F)(F)c1cccc(NC(=S)OC2CCC23CCC(c2ccccc2)CC3)c1` (stereo unspecified), the inhibition is 4.59% (inactive).
The value for `CN(Cc1ccc(F)cc1)C(=O)COc1ccc2ccccc2c1` was -3.83% (inactive); that for `COc1cccc(/C=N/NC(=O)c2cccc([N+](=O)[O-])c2)c1OS(=O)(=O)c1ccc(C)cc1` was 9.36% (active).
The value for `O=C(CSc1nnc(C2CC2)n1Cc1ccccc1)Nc1cccnc1Cl` was -2.91% (inactive).
The value for `CC1(C(=O)NCc2ccc3c(c2)OCO3)CCN1CCc1ccccc1` (stereo unspecified) was 4.37% (inactive); that for `COc1ccc(Cl)cc1C=CC=NNC(=O)c1ccncc1` was -4.19% (inactive); that for `O=C(NC1CCCCN(Cc2ccc(Cl)cc2)C1=O)c1ccc(Br)cc1` (stereo unspecified) was 5.04% (inactive).
Turning to `Cc1sc2nc(SCC(=O)c3ccc(O)c(O)c3)n(Cc3ccco3)c(=O)c2c1C`, the inhibition is 10.2% (active).
In the case of `N#Cc1cccc(C(=O)NCC2CCN(C(=O)C(=O)c3cc4ccccc4o3)CC2)c1` it was -3.28% (inactive); in that of `Cc1ccc(-n2c(SCC(=O)Nc3ccc(S(=O)(=O)Nc4nccs4)cc3)nnc2-c2cccnc2)cc1`, 5.12% (inactive).
In the case of `O=C(COc1cc(Cl)c(Cl)cc1Cl)NC(=O)NC1CCCC1` it was -3.67% (inactive).
